Experimental data taken from the supplement of paper PMC10077471.
Over roughly 1,900 compounds, “excess over highest single agent (ExcessHSA) synergy score, 6x6 matrix” has its median near -83; the lowest 2% begin near -370. The entries come from a sample that favours the lowest values as a whole.

The molecules below were run on NCI-H446 (assay: excess over highest single agent (ExcessHSA) synergy score, 6x6 matrix; higher = less synergy (more negative = stronger synergy)). Conditions: 72 h; CellTiter-Glo viability.
`COc1ncc(-c2ccc3nccc(-c4ccnnc4)c3c2)cc1NS(=O)(=O)c1ccc(F)cc1F` + Cc1sc2c(c1C)C(c1ccc(Cl)cc1)=N[C@@H](CC(=O)OC(C)(C)C)c1nnc(C)n1-2 [NCGC00250412-19] was tested, and the “excess over highest single agent” value was -259.
In the case of `CO[C@H]1C[C@@H]2CC[C@@H](C)[C@@](O)(O2)C(=O)C(=O)N2CCCC[C@H]2C(=O)O[C@H]([C@H](C)C[C@@H]2CC[C@@H](OP(C)(C)=O)[C@H](OC)C2)CC(=O)[C@H](C)/C=C(\C)[C@@H](O)[C@@H](OC)C(=O)[C@H](C)C[C@H](C)/C=C/C=C/C=C/1C` + Cc1sc2c(c1C)C(c1ccc(Cl)cc1)=N[C@@H](CC(=O)OC(C)(C)C)c1nnc(C)n1-2 [NCGC00250412-19], the “excess over highest single agent” value is reported as -543.
`CO[C@H]1C[C@@H]2CC[C@@H](C)[C@@](O)(O2)C(=O)C(=O)N2CCCC[C@H]2C(=O)O[C@H]([C@H](C)C[C@@H]2CC[C@@H](OC(=O)C(C)(CO)CO)[C@H](OC)C2)CC(=O)[C@H](C)/C=C(\C)[C@@H](O)[C@@H](OC)C(=O)[C@H](C)C[C@H](C)/C=C/C=C/C=C/1C` + Cc1sc2c(c1C)C(c1ccc(Cl)cc1)=N[C@@H](CC(=O)OC(C)(C)C)c1nnc(C)n1-2 [NCGC00250412-19] was tested, and the “excess over highest single agent” value was -419.
In the case of `Cc1cc(OCCCc2c(C(=O)O)n(Cc3cccnc3)c3c(-c4c(COc5ccc(N6CCN([S+](C)(=O)[O-])CC6)cc5)nn(C)c4C)cccc23)cc(C)c1Cl` + Cc1sc2c(c1C)C(c1ccc(Cl)cc1)=N[C@@H](CC(=O)OC(C)(C)C)c1nnc(C)n1-2 [NCGC00250412-19], the “excess over highest single agent” value is reported as -31.2.
With `CC(C)(C)OC(=O)CN(Cc1ccc(Cl)cc1)Cc1ccc([N+](=O)[O-])s1` + Cc1sc2c(c1C)C(c1ccc(Cl)cc1)=N[C@@H](CC(=O)OC(C)(C)C)c1nnc(C)n1-2 [NCGC00250412-19] the “excess over highest single agent” value was 27.
With `CCOC(=O)N1CCN([N+]([O-])=NOc2ccc([N+](=O)[O-])cc2[N+](=O)[O-])CC1` + Cc1sc2c(c1C)C(c1ccc(Cl)cc1)=N[C@@H](CC(=O)OC(C)(C)C)c1nnc(C)n1-2 [NCGC00250412-19] the “excess over highest single agent” value was -84.4.
`O=C(O)[C@]1(Cc2cccc(Nc3nccs3)n2)CC[C@@H](Oc2cccc(Cl)c2F)CC1` + Cc1sc2c(c1C)C(c1ccc(Cl)cc1)=N[C@@H](CC(=O)OC(C)(C)C)c1nnc(C)n1-2 [NCGC00250412-19] was tested, and the “excess over highest single agent” value was -273.
In the case of `CNC(=O)c1ccc(N2C(=S)N(c3cnc(C#N)c(C(F)(F)F)c3)C(=O)C23CCC3)cc1F` + Cc1sc2c(c1C)C(c1ccc(Cl)cc1)=N[C@@H](CC(=O)OC(C)(C)C)c1nnc(C)n1-2 [NCGC00250412-19], the “excess over highest single agent” value is reported as -9.84.
For `O=C(c1ccc(Nc2nccc(-c3cc4ccccc4s3)n2)cc1)N1CCC(N2CCCC2)CC1` + Cc1sc2c(c1C)C(c1ccc(Cl)cc1)=N[C@@H](CC(=O)OC(C)(C)C)c1nnc(C)n1-2 [NCGC00250412-19], the “excess over highest single agent” value was -181.
For `COc1ccc2c(c1)CC[C@H](CN(C)CC(=O)O)[C@@H]2c1ccccc1` + Cc1sc2c(c1C)C(c1ccc(Cl)cc1)=N[C@@H](CC(=O)OC(C)(C)C)c1nnc(C)n1-2 [NCGC00250412-19], the “excess over highest single agent” value was -220.
With `CC[C@@H]1/C=C(\C)C[C@H](C)C[C@H](OC)[C@H]2O[C@@](O)(C(=O)C(=O)N3CCCC[C@H]3C(=O)O[C@H](/C(C)=C/[C@@H]3CC[C@H](Cl)[C@H](OC)C3)[C@H](C)[C@@H](O)CC1=O)[C@H](C)C[C@@H]2OC` + Cc1sc2c(c1C)C(c1ccc(Cl)cc1)=N[C@@H](CC(=O)OC(C)(C)C)c1nnc(C)n1-2 [NCGC00250412-19] the “excess over highest single agent” value was -132.
For `Cc1cc(=O)c2c(O)c3c(O)cc(=O)c4c3c3c(cc(O)c1c23)C(C)(C)C=4O` + Cc1sc2c(c1C)C(c1ccc(Cl)cc1)=N[C@@H](CC(=O)OC(C)(C)C)c1nnc(C)n1-2 [NCGC00250412-19], the “excess over highest single agent” value was -128.
With `CN(C)CCOc1cc(-c2cn[nH]c2)ccc1NC(=O)C1COc2ccccc2O1` (centres undefined) + Cc1sc2c(c1C)C(c1ccc(Cl)cc1)=N[C@@H](CC(=O)OC(C)(C)C)c1nnc(C)n1-2 [NCGC00250412-19] the “excess over highest single agent” value was -160.
For `O=C(O)c1ccc2cc(-c3ccc(O)c(C45CC6CC(CC(C6)C4)C5)c3)ccc2c1` + Cc1sc2c(c1C)C(c1ccc(Cl)cc1)=N[C@@H](CC(=O)OC(C)(C)C)c1nnc(C)n1-2 [NCGC00250412-19], the “excess over highest single agent” value was -225.
With `O=C(O)CCNc1cc(N2CCc3ccccc3CC2)nc(-c2ccccn2)n1` + Cc1sc2c(c1C)C(c1ccc(Cl)cc1)=N[C@@H](CC(=O)OC(C)(C)C)c1nnc(C)n1-2 [NCGC00250412-19] the “excess over highest single agent” value was -73.
With `CNC(=O)c1ccc(N2C(=S)N(c3ccc(C#N)c(C(F)(F)F)c3)C(=O)C23CCC3)cc1F` + Cc1sc2c(c1C)C(c1ccc(Cl)cc1)=N[C@@H](CC(=O)OC(C)(C)C)c1nnc(C)n1-2 [NCGC00250412-19] the “excess over highest single agent” value was -51.1.
For `Cc1ccc2nc(NC(=O)CSc3nc4c(c(=O)n3-c3ccccc3)SCC4)sc2c1` + Cc1sc2c(c1C)C(c1ccc(Cl)cc1)=N[C@@H](CC(=O)OC(C)(C)C)c1nnc(C)n1-2 [NCGC00250412-19], the “excess over highest single agent” value was 84.8.
For `CO[C@H]1C[C@@H]2CC[C@@H](C)[C@@](O)(O2)C(=O)C(=O)N2CCCC[C@H]2C(=O)O[C@H]([C@H](C)C[C@@H]2CC[C@@H](O)[C@H](OC)C2)CC(=O)[C@H](C)/C=C(\C)[C@@H](O)[C@@H](OC)C(=O)[C@H](C)C[C@H](C)/C=C/C=C/C=C/1C` + Cc1sc2c(c1C)C(c1ccc(Cl)cc1)=N[C@@H](CC(=O)OC(C)(C)C)c1nnc(C)n1-2 [NCGC00250412-19], the “excess over highest single agent” value was -737.
With `Cc1ccccc1-n1c(Cn2nc(-c3cccc(O)c3)c3c(N)ncnc32)nc2cccc(C)c2c1=O` + Cc1sc2c(c1C)C(c1ccc(Cl)cc1)=N[C@@H](CC(=O)OC(C)(C)C)c1nnc(C)n1-2 [NCGC00250412-19] the “excess over highest single agent” value was -224.
With `CN(C)Cc1c(C(=O)NCCOc2ccc(C(=O)NO)cc2)oc2ccccc12` + Cc1sc2c(c1C)C(c1ccc(Cl)cc1)=N[C@@H](CC(=O)OC(C)(C)C)c1nnc(C)n1-2 [NCGC00250412-19] the “excess over highest single agent” value was -152.
In the case of `CCn1c(-c2nonc2N)nc2cncc(CNC3CCNCC3)c21` + Cc1sc2c(c1C)C(c1ccc(Cl)cc1)=N[C@@H](CC(=O)OC(C)(C)C)c1nnc(C)n1-2 [NCGC00250412-19], the “excess over highest single agent” value is reported as 51.1.
In the case of `O=C1CSC(=O)N1C(CCc1ccncc1)COc1ccc(-c2cccc([N+](=O)[O-])c2)cc1` (centres undefined) + Cc1sc2c(c1C)C(c1ccc(Cl)cc1)=N[C@@H](CC(=O)OC(C)(C)C)c1nnc(C)n1-2 [NCGC00250412-19], the “excess over highest single agent” value is reported as -96.7.
With `Oc1ccc([C@@H]2Oc3ccc(O)cc3[C@@H]3CCC[C@@H]32)cc1` + Cc1sc2c(c1C)C(c1ccc(Cl)cc1)=N[C@@H](CC(=O)OC(C)(C)C)c1nnc(C)n1-2 [NCGC00250412-19] the “excess over highest single agent” value was -48.9.
`O=C(OCC#CCSc1nnc(-c2cccc3ccccc23)o1)c1cc2ccccc2s1` + Cc1sc2c(c1C)C(c1ccc(Cl)cc1)=N[C@@H](CC(=O)OC(C)(C)C)c1nnc(C)n1-2 [NCGC00250412-19] was tested, and the “excess over highest single agent” value was -169.
`CO[C@H]1C[C@@H]2CC[C@@H](C)[C@@](O)(O2)C(=O)C(=O)N2CCCC[C@H]2C(=O)O[C@H]([C@H](C)C[C@@H]2CC[C@@H](OCCO)[C@H](OC)C2)CC(=O)[C@H](C)/C=C(\C)[C@@H](O)[C@@H](OC)C(=O)[C@H](C)C[C@H](C)/C=C/C=C/C=C/1C` + Cc1sc2c(c1C)C(c1ccc(Cl)cc1)=N[C@@H](CC(=O)OC(C)(C)C)c1nnc(C)n1-2 [NCGC00250412-19] was tested, and the “excess over highest single agent” value was -598.
In the case of `CN1CCN(c2ncc(-c3cc(Cl)cc(Cl)c3Cl)c(N)n2)CC1` + Cc1sc2c(c1C)C(c1ccc(Cl)cc1)=N[C@@H](CC(=O)OC(C)(C)C)c1nnc(C)n1-2 [NCGC00250412-19], the “excess over highest single agent” value is reported as -219.
With `Cn1c(=O)c(-c2c(Cl)cccc2Cl)cc2cnc(Nc3cccc(C(=O)O)c3)nc21` + Cc1sc2c(c1C)C(c1ccc(Cl)cc1)=N[C@@H](CC(=O)OC(C)(C)C)c1nnc(C)n1-2 [NCGC00250412-19] the “excess over highest single agent” value was -131.
In the case of `C=CC[C@@H]1/C=C(\C)C[C@H](C)C[C@H](OC)[C@H]2O[C@@](O)(C(=O)C(=O)N3CCCC[C@H]3C(=O)O[C@H](/C(C)=C/[C@@H]3CC[C@@H](O)[C@H](OC)C3)[C@H](C)[C@@H](O)CC1=O)[C@H](C)C[C@@H]2OC` + Cc1sc2c(c1C)C(c1ccc(Cl)cc1)=N[C@@H](CC(=O)OC(C)(C)C)c1nnc(C)n1-2 [NCGC00250412-19], the “excess over highest single agent” value is reported as -143.
With `N#Cc1cc(NC(=O)Nc2nnc(-c3ccncc3)s2)ccc1-c1cn[nH]c1` + Cc1sc2c(c1C)C(c1ccc(Cl)cc1)=N[C@@H](CC(=O)OC(C)(C)C)c1nnc(C)n1-2 [NCGC00250412-19] the “excess over highest single agent” value was 313.
`O=C(O)c1nc(=O)[nH]c(=O)[nH]1` + Cc1sc2c(c1C)C(c1ccc(Cl)cc1)=N[C@@H](CC(=O)OC(C)(C)C)c1nnc(C)n1-2 [NCGC00250412-19] was tested, and the “excess over highest single agent” value was -48.1.
With `CC(C)n1cnc2c(NCCCCCCNC(=O)OC(C)(C)C)nc(NCCO)nc21` + Cc1sc2c(c1C)C(c1ccc(Cl)cc1)=N[C@@H](CC(=O)OC(C)(C)C)c1nnc(C)n1-2 [NCGC00250412-19] the “excess over highest single agent” value was -65.3.
In the case of `CCS(=O)(=O)c1cccc(-c2cc(C(=O)NC3CCN(C)CC3)c(C)c3[nH]c4ncc(C)cc4c23)c1` + Cc1sc2c(c1C)C(c1ccc(Cl)cc1)=N[C@@H](CC(=O)OC(C)(C)C)c1nnc(C)n1-2 [NCGC00250412-19], the “excess over highest single agent” value is reported as -197.
`CC1=C(C(=O)Nc2cc3cn[nH]c3cc2F)C(c2ccc(Cl)cc2F)N=C(c2ccnc(Cl)c2)N1` (centres undefined) + Cc1sc2c(c1C)C(c1ccc(Cl)cc1)=N[C@@H](CC(=O)OC(C)(C)C)c1nnc(C)n1-2 [NCGC00250412-19] was tested, and the “excess over highest single agent” value was -142.
For `CS[C@H]1SC[C@H]2C(=O)N(C)[C@@H](C(C)C)C(=O)OC[C@@H](NC(=O)c3cnc4ccccc4n3)C(=O)N[C@@H](C)C(=O)N(C)[C@@H]1C(=O)N(C)[C@@H](C(C)C)C(=O)OC[C@@H](NC(=O)c1cnc3ccccc3n1)C(=O)N[C@@H](C)C(=O)N2C` + Cc1sc2c(c1C)C(c1ccc(Cl)cc1)=N[C@@H](CC(=O)OC(C)(C)C)c1nnc(C)n1-2 [NCGC00250412-19], the “excess over highest single agent” value was 15.3.
